This is an account of results in PubChem BioAssay (NCI).

Molecules are shown by their SMILES. Compounds without any hit were thinned out: in the full panel of roughly 83,000, 20% have a hit.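 Percent growth is the endpoint: 0 to 100 indicates growth inhibition (40 means 60% inhibition), 0 means no net growth, and negative values indicate cell death.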 A number with no mark means an inactive call. Calls of active or inactive are those of the source. How the source made its calls: active means growth percent below 10; inactive means the rest.

Test systems include NCI-H322M lung; HOP-62 NSCLC; NCI-H460 lung; HOP-92 NSCLC; NCI-H522 lung; A549/ATCC NSCLC; 786-0 renal; COLO 205 colon; DU-145 prostate; K-562 leukemia; MALME-3M melanoma; MDA-MB-231 breast; RXF 393 renal; SF-268 CNS; SF-295 CNS; SF-539 CNS; UACC-257 melanoma; M14 melanoma; NCI-H226 lung.
Holding throughout (assay): NCI-60 one-dose screen, 48 h (100 = growth as untreated, 0 = no growth, -100 = all killed)
Common to all, as to settings: 10 µM unless noted

Regarding `O=C(Nc1ccccc1C(F)(F)F)C1=NCCCCN1`, the growth in the assay with NCI-H322M lung was 95.1%; with HOP-62 NSCLC it was 100%; with NCI-H460 lung, 105%; in the assay on HOP-92 NSCLC, 97.9%; in the assay on NCI-H522 lung, 86.8%; in the assay on A549/ATCC NSCLC, 102%. Further, the growth is 98.8% with 786-0 renal; 110% with COLO 205 colon; 106% with DU-145 prostate; 94.4% in the assay on K-562 leukemia; 103% with MALME-3M melanoma; 102% in the assay on MDA-MB-231 breast. Also, the growth with RXF 393 renal is 97%; with SF-268 CNS, 96.8%; with SF-295 CNS it was 93.6%; with SF-539 CNS, 96.1%; with UACC-257 melanoma, 99%; with M14 melanoma, 98.3%.

As for `O=C(Nc1ccc(Oc2cccc(F)c2)c(Cl)c1)c1cnccn1`, the growth is 61.8% in the assay on NCI-H226 lung; 46.3% in the assay on NCI-H322M lung; 42.4% with HOP-62 NSCLC; 22.1% in the assay on NCI-H460 lung; 51.5% in the assay with HOP-92 NSCLC; 22.3% in the assay with NCI-H522 lung. The growth with A549/ATCC NSCLC was 39.1%; in the assay with 786-0 renal it was 46.5%; with DU-145 prostate it was 19.1%; in the assay on K-562 leukemia, 13.4%; with MALME-3M melanoma, 51.4%; with MDA-MB-231 breast, 53.5%. The growth in the assay with RXF 393 renal is 7.37% (active); with SF-268 CNS, 55.5%; with SF-295 CNS, 36%; in the assay with SF-539 CNS, -3.46% (active); in the assay on UACC-257 melanoma it was 64.9%; in the assay with M14 melanoma it was 25.6%.

Turning to `CN1CCN(Cc2ccc(NC(=O)c3cncc(C#Cc4cnc(N)c5ccc(C#N)cc45)c3)cc2C(F)(F)F)CC1`, the growth in the assay on NCI-H322M lung is 26.6%; in the assay with HOP-62 NSCLC it was 2.55% (active); in the assay with NCI-H460 lung, -49.3% (active); with NCI-H522 lung it was 5.63% (active); with A549/ATCC NSCLC, -53% (active); with 786-0 renal, -71.8% (active). In addition, the growth in the assay with COLO 205 colon was -71.9% (active); with DU-145 prostate, -7.64% (active); in the assay on K-562 leukemia, 0.252% (active); in the assay on MALME-3M melanoma, -72.6% (active); in the assay on MDA-MB-231 breast, -81.7% (active); with RXF 393 renal, -90.7% (active). In addition, the growth in the assay on SF-268 CNS was -69.4% (active); with SF-295 CNS, 38.8%; in the assay on SF-539 CNS, -57.6% (active); with UACC-257 melanoma it was 6.11% (active); with M14 melanoma, -83.9% (active).

Take `Fc1ccc(/C=C/c2cc(/C=C/c3ccc(F)cc3)n(-c3cc(F)cc(F)c3)n2)cc1`: the growth was 109% in the assay on NCI-H226 lung; 86.5% with NCI-H322M lung; 96% with HOP-62 NSCLC; 107% with NCI-H460 lung; 83% in the assay on HOP-92 NSCLC; 61.7% in the assay with NCI-H522 lung. The growth in the assay with A549/ATCC NSCLC is 90.8%; in the assay on 786-0 renal, 77.4%; in the assay with COLO 205 colon, 119%; in the assay with DU-145 prostate it was 99.9%; in the assay with K-562 leukemia it was 66.4%; in the assay with MALME-3M melanoma, 98.1%. Besides, the growth in the assay with MDA-MB-231 breast is 101%; with RXF 393 renal it was 112%; in the assay with SF-268 CNS it was 102%; with SF-295 CNS, 93.5%; in the assay with SF-539 CNS, 103%; with UACC-257 melanoma it was 106%. Moreover, the growth in the assay with M14 melanoma is 87.7%.

Turning to `Cc1ccccc1NC(=O)c1sc2nc3c(cc2c1N)CCCC3`, the growth with NCI-H226 lung was 63.4%; in the assay on NCI-H322M lung, 51.1%; in the assay on HOP-62 NSCLC it was 27.4%; in the assay with NCI-H460 lung it was 11%; with HOP-92 NSCLC, 17.3%; with NCI-H522 lung it was 11.1%. Further, the growth is 34.3% with A549/ATCC NSCLC; 33.7% in the assay on 786-0 renal; 15.5% with COLO 205 colon; 25.2% with DU-145 prostate; 17.6% with K-562 leukemia; 53.9% in the assay on MALME-3M melanoma. Besides, the growth was 52.5% in the assay with MDA-MB-231 breast; 14.2% with RXF 393 renal; 49.6% in the assay with SF-268 CNS; 16.4% in the assay with SF-295 CNS; 8.72% (active) in the assay with SF-539 CNS; 40.7% in the assay with UACC-257 melanoma. In addition, in the assay with M14 melanoma, the growth was 27%.

Regarding `O=C(Nc1cccc2c1C(=O)c1cccc(NC(=O)c3ccc(C(=O)Nc4cccc5c4C(=O)c4cccc(NC(=O)c6ccccc6)c4C5=O)cc3)c1C2=O)c1ccccc1`, the growth in the assay on NCI-H226 lung was 74.1%; in the assay with NCI-H322M lung it was 98.8%; in the assay on HOP-62 NSCLC it was 103%; in the assay with NCI-H460 lung, 111%; in the assay on HOP-92 NSCLC, 58.4%; with NCI-H522 lung, 84.7%. Besides, the growth is 99.6% in the assay with A549/ATCC NSCLC; 109% in the assay on 786-0 renal; 111% with COLO 205 colon; 115% in the assay with DU-145 prostate; 93.5% with K-562 leukemia; 101% with MALME-3M melanoma. In addition, the growth was 90.4% with MDA-MB-231 breast; 103% in the assay with RXF 393 renal; 109% in the assay on SF-268 CNS; 108% in the assay on SF-295 CNS; 104% in the assay with SF-539 CNS; 95.1% with UACC-257 melanoma. In addition, the growth in the assay with M14 melanoma was 113%.

On to `O=C(Cn1cc(CSc2nc3ccccc3o2)nn1)Nc1ccc([N+](=O)[O-])cc1`, for which the growth was 102% with NCI-H322M lung; 83.7% in the assay with HOP-62 NSCLC; 98.5% in the assay with NCI-H460 lung; 95.2% in the assay on HOP-92 NSCLC; 78.5% with NCI-H522 lung; 101% in the assay on A549/ATCC NSCLC. In addition, the growth was 99.1% in the assay with 786-0 renal; 110% with COLO 205 colon; 108% in the assay with DU-145 prostate; 92.6% with K-562 leukemia; 104% in the assay with MALME-3M melanoma; 91.5% in the assay on MDA-MB-231 breast. The growth in the assay on RXF 393 renal was 108%; in the assay on SF-268 CNS, 91.8%; with SF-295 CNS, 102%; in the assay on SF-539 CNS it was 101%; in the assay on UACC-257 melanoma, 110%; with M14 melanoma it was 96.2%.
